# Test results from PubChem BioAssay (Tox21).
# Records with an inconclusive call do not appear. Where a call stands in place of a potency, no number is given. Unmarked numbers belong to inactive results. Calls of active or inactive are those of the source. Calls follow the shape of the dose curve; as a rule, active = well fitted curve in the direction sought with a large enough effect in the repeat runs; inconclusive = weak or mixed curves; inactive = no such curve, though single readings can be large; an effect the other way counts as inactive or inconclusive.
# How the values were obtained:
# [1] = biological target: Cytochrome P450 1A2 (Homo sapiens) (UniProt P05177); assay: Cytochrome P450 Family 1 Subfamily A Member 2 (CYP1A2) small molecule antagonists: luciferase reporter qHTS assay (AID 1671199); also: potency is read from the fitted curve at half-maximal effect; as to activity change, negative = inhibition: series mostly up to about 120 µM
# How it was run: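 Luminescence readout (relative luminescence units) after luciferin detection reagent, 20 min RT. Preceded by 1 h room-temperature CYP1A2 reaction with NADPH regeneration solution following 10 min compound preincubation with enzyme and proluciferin substrate. Furafylline positive control.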
# [2] = biological target: Voltage-gated inwardly rectifying potassium channel KCNH2 (Homo sapiens) (UniProt Q12809); assay: Human Ether-a-go-go-Related Gene (hERG) channel small molecule antagonists: fluorescence cell-based qHTS assay (AID 1671200);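 also: hERG-expressing U2OS cells given a thallium stimulus after FluxOR II dye loading; series mostly up to about 77 µM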
# How it was run: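 First, 1000 cells per well are seeded and cultured overnight at 37 C. Next, FluxOR II dye is loaded for 1 h at room temperature, protected from light. After 10 more minutes, stimulus is added and fluorescence is read.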
# [3] = biological target: Cytochrome P450 3A4 (Homo sapiens) (UniProt P08684); assay: Cytochrome P450 Family 3 Subfamily A Member 4 (CYP3A4) small molecule antagonists: luciferase reporter qHTS assay (AID 1671201); also: series mostly up to about 120 µM
# How it was run: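 Enzyme and proluciferin substrate are mixed with test chemicals for 10 min, then NADPH regeneration system drives turnover for 1 h at room temperature. A detection reagent halts the reaction; luminescence after 20 min gives relative activity.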
# Also: nearly all actives have a fitted effect of over 50% in size.
# Chain of Cytochrome P450 1A2 (Homo sapiens) (P05177 whole entry, looked up): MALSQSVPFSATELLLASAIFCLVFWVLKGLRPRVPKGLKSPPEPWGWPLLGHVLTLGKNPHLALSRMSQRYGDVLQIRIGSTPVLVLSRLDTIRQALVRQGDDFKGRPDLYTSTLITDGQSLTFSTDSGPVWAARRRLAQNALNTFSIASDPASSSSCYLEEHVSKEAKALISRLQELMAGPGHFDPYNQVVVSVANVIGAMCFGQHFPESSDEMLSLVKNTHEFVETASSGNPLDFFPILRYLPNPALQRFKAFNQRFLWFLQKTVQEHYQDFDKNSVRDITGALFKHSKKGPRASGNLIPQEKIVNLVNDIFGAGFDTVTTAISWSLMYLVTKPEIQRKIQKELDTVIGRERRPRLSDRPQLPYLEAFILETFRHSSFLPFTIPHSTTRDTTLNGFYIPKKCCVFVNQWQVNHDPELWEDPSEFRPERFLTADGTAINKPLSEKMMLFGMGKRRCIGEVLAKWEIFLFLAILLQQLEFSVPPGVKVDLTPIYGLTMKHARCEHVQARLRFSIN
# Chain of Voltage-gated inwardly rectifying potassium channel KCNH2 (Homo sapiens) (Q12809 whole entry, looked up): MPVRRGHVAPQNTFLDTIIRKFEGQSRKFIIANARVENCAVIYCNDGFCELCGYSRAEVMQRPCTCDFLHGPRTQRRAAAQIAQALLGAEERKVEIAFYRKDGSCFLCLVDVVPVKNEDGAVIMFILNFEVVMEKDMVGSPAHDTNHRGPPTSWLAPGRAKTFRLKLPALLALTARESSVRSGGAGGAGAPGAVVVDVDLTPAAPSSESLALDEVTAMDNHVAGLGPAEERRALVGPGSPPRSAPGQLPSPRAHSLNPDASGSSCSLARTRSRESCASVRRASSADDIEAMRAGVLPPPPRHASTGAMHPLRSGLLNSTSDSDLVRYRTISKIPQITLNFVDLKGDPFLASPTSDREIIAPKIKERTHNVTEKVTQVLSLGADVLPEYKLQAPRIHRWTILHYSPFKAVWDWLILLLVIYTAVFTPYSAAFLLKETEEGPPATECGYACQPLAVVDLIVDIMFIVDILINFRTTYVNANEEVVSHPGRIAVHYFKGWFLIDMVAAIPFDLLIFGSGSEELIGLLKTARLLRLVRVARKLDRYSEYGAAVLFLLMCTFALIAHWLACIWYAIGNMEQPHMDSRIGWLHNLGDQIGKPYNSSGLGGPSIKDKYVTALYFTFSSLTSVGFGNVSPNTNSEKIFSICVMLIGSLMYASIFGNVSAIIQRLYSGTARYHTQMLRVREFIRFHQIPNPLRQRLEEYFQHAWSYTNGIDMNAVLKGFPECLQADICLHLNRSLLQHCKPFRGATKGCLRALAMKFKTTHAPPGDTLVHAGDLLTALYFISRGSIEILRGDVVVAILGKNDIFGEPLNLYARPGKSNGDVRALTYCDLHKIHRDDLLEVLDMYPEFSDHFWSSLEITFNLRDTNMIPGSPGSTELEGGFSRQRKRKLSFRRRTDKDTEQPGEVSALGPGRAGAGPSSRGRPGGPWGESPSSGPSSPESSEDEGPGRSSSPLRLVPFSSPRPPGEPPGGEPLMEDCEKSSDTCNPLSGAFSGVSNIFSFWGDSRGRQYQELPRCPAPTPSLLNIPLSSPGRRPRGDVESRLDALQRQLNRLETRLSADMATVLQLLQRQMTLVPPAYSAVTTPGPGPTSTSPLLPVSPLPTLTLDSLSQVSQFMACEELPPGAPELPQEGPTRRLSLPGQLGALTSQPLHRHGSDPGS
# Chain of Cytochrome P450 3A4 (Homo sapiens) (P08684 whole entry, looked up): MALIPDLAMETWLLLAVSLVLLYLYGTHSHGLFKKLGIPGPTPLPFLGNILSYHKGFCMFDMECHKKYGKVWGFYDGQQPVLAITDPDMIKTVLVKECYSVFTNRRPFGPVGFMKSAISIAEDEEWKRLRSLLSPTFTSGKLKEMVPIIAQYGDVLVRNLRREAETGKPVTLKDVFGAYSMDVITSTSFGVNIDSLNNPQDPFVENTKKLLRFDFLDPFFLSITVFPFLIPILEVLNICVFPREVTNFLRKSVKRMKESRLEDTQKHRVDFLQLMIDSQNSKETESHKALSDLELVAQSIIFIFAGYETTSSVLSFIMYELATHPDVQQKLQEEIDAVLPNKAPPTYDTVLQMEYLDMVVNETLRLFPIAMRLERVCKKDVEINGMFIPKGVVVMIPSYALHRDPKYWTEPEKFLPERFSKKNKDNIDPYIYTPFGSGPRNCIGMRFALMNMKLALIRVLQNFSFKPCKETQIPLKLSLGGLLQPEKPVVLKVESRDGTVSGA
structure (smiles),measurement,setting,value
NCCS,Potency,[1],inactive
same,Potency,[2],inactive
same,Potency,[3],inactive
C=C(C)C(=O)OCC(C)(C)COC(=O)C(=C)C,Potency,[1],inactive
same,Potency,[2],inactive
same,Potency,[3],inactive
COP(=O)(OC)OC(c1ccc(Cl)cc1)P(=O)(OC)OC (centres undefined),Potency,[1],inactive
same,Potency,[2],inactive
same,Potency,[3],inactive
C[C@@H]1O[C@@H](O[C@@H]2[C@@H](O)[C@H](OCCc3ccc(O)c(O)c3)O[C@H](CO[C@@H]3O[C@H](CO)[C@@H](O)[C@H](O)[C@H]3O)[C@H]2OC(=O)/C=C/c2ccc(O)c(O)c2)[C@H](O)[C@H](O)[C@H]1O,Potency,[1],inactive
same,Potency,[2],inactive
same,Potency,[3],inactive
O=C(CS(=O)Cc1ccco1)NC/C=C\COc1cc(CN2CCCCC2)ccn1 (centres undefined),Potency,[1],inactive
same,Potency,[2],inactive
same,Potency,[3],inactive
CCCCCCOC(=O)CC,Potency,[1],inactive
same,Potency,[2],inactive
same,Potency,[3],inactive
O=S(O)(O)=S,"activity change, negative = inhibition",[1],-12.3% [at 10.5 µM]
same,"activity change, negative = inhibition",[2],-2.48% [at 6.97 µM]
same,"activity change, negative = inhibition",[3],0.412% [at 10.5 µM]
COc1ccc(C2CNC(=O)C2)cc1OC1CCCC1 (centres undefined),Potency,[1],13.8 µM (active)
same,Potency,[2],inactive
same,Potency,[3],inactive
CCCOC(=O)C(C)O (centres undefined),Potency,[1],40.8 µM (active)
same,Potency,[2],inactive
same,Potency,[3],inactive
CC1=CCC(C(C)C)=CC1,Potency,[1],inactive
same,Potency,[2],inactive
same,Potency,[3],inactive
CCN1CCc2nc(N)oc2CC1,Potency,[1],inactive
same,Potency,[2],inactive
same,Potency,[3],inactive
O=S(=O)(O)c1ccc2cc(O)c(S(=O)(=O)O)cc2c1,Potency,[1],inactive
same,Potency,[2],inactive
same,Potency,[3],inactive
Cc1ccccc1OCC(O)CO (centres undefined),Potency,[1],27.5 µM (active)
same,Potency,[2],inactive
same,Potency,[3],inactive
CN1C(C)(C)CCCC1(C)C,Potency,[1],inactive
same,Potency,[2],inactive
same,Potency,[3],inactive
CC(C)(C)c1nnc(NS(=O)(=O)c2ccc(N)cc2)s1,Potency,[1],inactive
same,Potency,[2],inactive
same,Potency,[3],inactive
CC(=O)Nc1ccc(S(=O)(=O)Nc2ccc([N+](=O)[O-])cc2)cc1,Potency,[1],inactive
same,Potency,[3],inactive
C[Si](C)=O,"activity change, negative = inhibition",[1],-21% [at 10.5 µM]
same,"activity change, negative = inhibition",[3],-1.04% [at 10.5 µM]
O=C1CCCC(=O)O1,Potency,[1],inactive
same,Potency,[2],inactive
same,Potency,[3],inactive
CC(C)C[C@H](NC(=O)CNC(=O)[C@H](Cc1ccc(O)cc1)NC(=O)[C@H](CO)NC(=O)[C@H](Cc1c[nH]c2ccccc12)NC(=O)[C@H](Cc1cnc[nH]1)NC(=O)[C@@H]1CCC(=O)N1)C(=O)N[C@@H](CCCN=C(N)N)C(=O)N1CCC[C@H]1C(=O)NCC(N)=O (stereo in doubt),Potency,[2],inactive
CC(C)OC(=O)CCCCC(=O)OC(C)C,Potency,[1],inactive
same,Potency,[3],inactive
O=S(=O)(O)CCN1CCN(CCO)CC1,Potency,[1],inactive
same,Potency,[3],inactive
C=C(C)C1CCC(C)(O)CC1 (centres undefined),Potency,[1],inactive
same,Potency,[3],inactive
